About 79,000 compounds went through this panel and 15% of them were active in at least one assay; those are over-represented in the sample as a whole. Activity calls are given as the source filed them. Rule as the data show it: active = growth inhibition above about 70%; inactive = the rest.
Assays:
[1] = NCI Yeast Anticancer Drug Screen. Data for the rad52 strain (AID 147);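 also: 0% = growth of vehicle-treated control cultures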; conditions: S. cerevisiae rad52 mutant growth inhibition, hits give high values
Method in brief: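 DNA repair-defective yeast; compound exposure; growth scored against vehicle controls.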

[2] = NCI Yeast Anticancer Drug Screen. Data for the wt1 strain (AID 149);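 also: 0% = growth of vehicle-treated wt1 cultures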; conditions: S. cerevisiae wt1 strain (SPY 50644) growth inhibition, hits give high values
Method in brief: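 Yeast wt1 strain exposed to compounds; growth inhibition measured relative to vehicle-treated controls.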

[3] = NCI Yeast Anticancer Drug Screen. Data for the rad50EPP+ strain (AID 151);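 also: 0% = growth of vehicle-treated control cultures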; conditions: S. cerevisiae rad50 mutant strain, hits give high values
Method in brief: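 rad50EPP+ yeast treated with test compounds. Readout: growth vs vehicle control.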

[4] = NCI Yeast Anticancer Drug Screen. Data for the mgt1 strain (AID 153); conditions: S. cerevisiae mgt1 mutant growth inhibition, hits give high values
Method in brief: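 Growth inhibition relative to vehicle controls was scored for the mgt1 yeast strain after compound exposure.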

[5] = NCI Yeast Anticancer Drug Screen. Data for the rad50 strain (AID 155);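 also: 0% = growth of vehicle-only cultures of the same strain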; conditions: S. cerevisiae rad50 strain growth inhibition, hits give high values
Method in brief: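 Yeast carrying a defined DNA repair defect were exposed to test compounds, and growth was compared with vehicle-treated controls to give percent inhibition.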

[6] = NCI Yeast Anticancer Drug Screen. Data for the mec2-1 strain (AID 157); conditions: S. cerevisiae mec2-1 strain, hits give high values
Method in brief: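 Growth inhibition is read against vehicle-treated controls after compound exposure of the mec2-1 yeast strain, which is defective in DNA damage repair or cell cycle control.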

[7] = NCI Yeast Anticancer Drug Screen. Data for the rad14 strain (AID 159);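 also: 0% = growth of vehicle-treated control cultures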; conditions: S. cerevisiae rad14 strain growth inhibition, hits give high values
Method in brief: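 Yeast cells carrying a defined DNA-repair defect were exposed to compounds, and growth inhibition was calculated relative to vehicle-treated control cultures.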

[8] = NCI Yeast Anticancer Drug Screen. Data for the sgs1 mgt1 strain (AID 161);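 also: 0% = growth of cultures given vehicle only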; conditions: S. cerevisiae sgs1 mgt1 strain, hits give high values
Method in brief: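 Percent growth inhibition was derived by comparing compound-exposed mutant yeast with vehicle-exposed cultures. The strain carries alterations in DNA damage repair.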

[9] = NCI Yeast Anticancer Drug Screen. Data for the cln2 rad14 strain (AID 165);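 also: 0% = growth equal to vehicle treated cultures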; conditions: S. cerevisiae cln2 rad14 strain, hits give high values
Method in brief: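 Growth inhibition, relative to vehicle-treated controls, is the read-out. The test organism is a yeast strain with defined genetic alterations, cln2 rad14.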

[10] = NCI Yeast Anticancer Drug Screen. Data for the bub3 strain (AID 167); conditions: S. cerevisiae bub3 mutant strain, hits give high values
Method in brief: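 Compounds were applied to a genetically altered yeast strain carrying a cell-cycle control defect. Growth inhibition was scored against vehicle-treated controls.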

[11] = NCI Yeast Anticancer Drug Screen. Data for the wt2 strain (AID 169);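 also: 0% = growth of vehicle-treated yeast cultures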; conditions: S. cerevisiae wt2 strain growth inhibition, hits give high values
Method in brief: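 Compound exposure of yeast; growth compared with vehicle controls; inhibition reported.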

[12] = NCI Yeast Anticancer Drug Screen. Data for the mlh1 strain (AID 171);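 also: 0% = growth of vehicle-treated control cultures of the same strain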; conditions: S. cerevisiae mlh1 strain growth inhibition, hits give high values
Method in brief: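 Compounds are applied to a genetically altered yeast strain, and its growth is compared with that of vehicle-treated cultures to give percent inhibition.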

[13] = NCI Yeast Anticancer Drug Screen. Data for the mlh1 rad18 strain (AID 175); conditions: S. cerevisiae mlh1 rad18 strain growth inhibition, hits give high values
Method in brief: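 Cells of a genetically altered yeast strain, deficient in DNA damage repair, were treated with compound. Their growth was then compared with that of vehicle-treated cultures to give inhibition.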

[14] = NCI Yeast Anticancer Drug Screen. Data for the rad18 strain (AID 177); conditions: S. cerevisiae rad18 mutant growth inhibition, hits give high values
Method in brief: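 Compounds are applied to a repair-deficient yeast strain, and growth is compared with that of vehicle-treated cultures to give percent inhibition.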

[15] = NCI Yeast Anticancer Drug Screen. Data for the CLN2oe strain (AID 163);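 also: 0% = growth of vehicle-only control cultures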; conditions: S. cerevisiae CLN2oe strain, hits give high values
Method in brief: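 Compound-treated yeast; growth vs vehicle ctrl = % inhibition. Genetically altered strain (cell-cycle control).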

[16] = NCI Yeast Anticancer Drug Screen. Data for the sgs1 strain (AID 173);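 also: 0% = growth of vehicle-only control cultures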; conditions: S. cerevisiae sgs1 mutant, hits give high values
Method in brief: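 Compounds applied to genetically altered yeast; growth compared with vehicle-treated cultures to give % inhibition.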

[17] = at 5.0 µM (retest, dose inferred, filed as 0.5)
[18] = at 50.0 µM (retest, dose inferred, filed as 5.0)

Measured: growth inhibition

COC(=O)C1=C(C(=O)OC)C(C(=O)OC)C(C(=O)OC)C(C(=O)OC)(C(=O)OC)C(C(=O)OC)=C1C(=O)OC (stereo unspecified)
active: [5]; [18] 93% | [5]; at 50.0 µM 77.9% | [6]; [18] 94% | [7]; at 100.0 µM 73% | [8]; [17] 96% | [8]; [18] 99% | [8]; at 50.0 µM 80.1% | [9]; [17] 88% | [9]; [18] 97% | [10]; [17] 95% | [10]; [18] 99% | [13]; [18] 87%
inactive: [1]; at 1.2 µM -2% | [1]; at 3.7 µM -6% | [1]; at 11.0 µM 5% | [1]; at 33.0 µM 20% | [1]; at 100.0 µM 46% | [2]; at 1.2 µM -11% | [2]; at 3.7 µM -13% | [2]; at 11.0 µM -25% | [2]; at 33.0 µM 1% | [2]; at 100.0 µM 39% | [3]; at 1.2 µM -4% | [3]; at 3.7 µM -4% | [3]; at 11.0 µM -4% | [3]; at 33.0 µM 1% | [3]; at 100.0 µM 27% | [4]; at 1.2 µM -18% | [4]; at 3.7 µM -19% | [4]; at 11.0 µM -17% | [4]; at 33.0 µM 13% | [4]; at 100.0 µM 62% | [5]; at 1.2 µM -10% | [5]; at 3.7 µM -14% | [5]; [17] 25% | [5]; at 11.0 µM 7% | [5]; at 33.0 µM 25% | [5]; at 100.0 µM 62% | [6]; at 1.2 µM -13% | [6]; at 3.7 µM -14% | [6]; [17] 20% | [6]; at 11.0 µM 1% | [6]; at 33.0 µM 16% | [6]; at 50.0 µM 60.5% | [6]; at 100.0 µM 55% | [7]; at 1.2 µM -16% | [7]; at 3.7 µM -20% | [7]; at 11.0 µM -11% | [7]; at 33.0 µM 14% | [9]; at 50.0 µM 33% | [10]; at 1.2 µM -13% | [10]; at 3.7 µM -13% | [10]; at 11.0 µM -22% | [10]; at 33.0 µM 18% | [10]; at 50.0 µM 54.5% | [10]; at 100.0 µM 35% | [11]; at 1.2 µM -22% | [11]; at 3.7 µM -18% | [11]; at 11.0 µM -17% | [11]; at 33.0 µM 1% | [11]; at 100.0 µM 58% | [12]; at 1.2 µM -16% | [12]; at 3.7 µM -23% | [12]; at 11.0 µM -18% | [12]; at 33.0 µM -1% | [12]; at 100.0 µM 39% | [13]; [17] 26% | [13]; at 50.0 µM 67.4% | [14]; at 1.2 µM -20% | [14]; at 3.7 µM -21% | [14]; at 11.0 µM -5% | [14]; at 33.0 µM 17% | [14]; at 100.0 µM 51%

Cc1cc2c3ccccc3c3ccccc3c2nn1
inactive: [1]; at 1.2 µM 2% | [1]; at 3.7 µM 21% | [1]; at 11.0 µM 60% | [2]; at 1.2 µM -7% | [2]; at 3.7 µM -6% | [2]; at 11.0 µM -8% | [2]; at 33.0 µM -8% | [2]; at 100.0 µM -5% | [3]; at 1.2 µM 13% | [3]; at 3.7 µM 38% | [3]; at 11.0 µM 56% | [3]; at 33.0 µM 60% | [3]; at 100.0 µM 52% | [4]; at 1.2 µM -4% | [4]; at 3.7 µM -6% | [4]; at 11.0 µM -5% | [4]; at 33.0 µM -4% | [4]; at 100.0 µM -6% | [5]; at 1.2 µM 5% | [5]; at 3.7 µM 25% | [5]; [17] 2% | [6]; at 1.2 µM 2% | [6]; at 3.7 µM 0% | [6]; [17] -46% | [6]; at 11.0 µM 10% | [6]; at 33.0 µM 7% | [6]; [18] -15% | [6]; at 50.0 µM 21.8% | [6]; at 100.0 µM 12% | [8]; [17] -61% | [8]; [18] -15% | [8]; at 50.0 µM 36.5% | [15]; at 1.2 µM -3% | [15]; at 3.7 µM -3% | [15]; at 11.0 µM 1% | [15]; at 33.0 µM 1% | [15]; at 100.0 µM 0% | [9]; [17] -59% | [9]; [18] -24% | [9]; at 50.0 µM 27.5% | [10]; at 1.2 µM -9% | [10]; at 3.7 µM -1% | [10]; [17] -64% | [10]; at 11.0 µM 7% | [10]; at 33.0 µM 9% | [10]; [18] -31% | [10]; at 50.0 µM 29.1% | [10]; at 100.0 µM 11% | [11]; at 1.2 µM -4% | [11]; at 3.7 µM -3% | [11]; at 11.0 µM -3% | [11]; at 33.0 µM -3% | [11]; at 100.0 µM -6% | [12]; at 1.2 µM 5% | [12]; at 3.7 µM -6% | [12]; at 11.0 µM 0% | [12]; at 33.0 µM 1% | [12]; at 100.0 µM -3% | [16]; at 1.2 µM -3% | [16]; at 3.7 µM -6% | [16]; at 11.0 µM 0% | [16]; at 33.0 µM 12% | [16]; at 100.0 µM 11% | [13]; [17] -88% | [13]; [18] -13% | [13]; at 50.0 µM 60.4% | [14]; at 1.2 µM -2% | [14]; at 3.7 µM 2% | [14]; at 11.0 µM 10% | [14]; at 33.0 µM 12% | [14]; at 100.0 µM 10%
active: [1]; at 33.0 µM 74% | [1]; at 100.0 µM 80% | [5]; at 11.0 µM 72% | [5]; at 33.0 µM 83% | [5]; [18] 77% | [5]; at 50.0 µM 94.7% | [5]; at 100.0 µM 79%

— PubChem BioAssay (NCI)
